SW480 rereplic: A quantitative high throughput screen for small molecules that induce DNA re-replication in SW480 colon adenocarcinoma cells | SW480 DNA re-replication, Hoechst DNA content imaging, 48 h | Potency, µM (top dose mostly 46.1 µM), inactives show at the top dose re-replication activation, most hits filed as activators | actives 1.8% (n = 340,000) | AID 624297, 2012; also: % of control where 0% means no effect; nearly all actives have a fitted effect of over 55% in size
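Cells (250 per well) received 23 nL compound or DMSO by pin tool and were kept 48 hr at 37 C, 5% CO2. Nuclei were then stained with Hoechst for 40 min and scanned for DNA content.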
ELG1 DNA repair: qHTS screen for small molecules that inhibit ELG1-dependent DNA repair in human embryonic kidney (HEK293T) cells expressing luciferase-tagged ELG1; actives 2.3% (n = 330,000); AID 504467, 2011; Potency, µM (series often up to 46.1 µM), for inactives: at the top dose activity change, negative = inhibition, most hits filed as inhibitors; HEK293T ELG1-luciferase reporter, luminescence, 16 h; DNA damage induced by 5-fluorouridine; also: % is scaled to controls: 0 for no effect and ±100 for the full control effect; nearly all actives have a fitted effect of over 55% in size
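Reporter activity after DNA damage by 5-fluorouridine is monitored. Compound-treated cells incubate 16 hr at 37 °C, then ONE-Glo is added for 30 min before luminescence reading.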
KB-3-1 cytotox: qHTS assay for MDR1-selective chemotherapeutics: Primary screen using the parental adenocarcinoma cell KB-3-1. KB-3-1 viability, CellTiter-Glo ATP luminescence, 72 h. Potency, µM (series often up to 46.1 µM), usual class: cytotoxic. actives 1.4% (n = 400,000). AID 1347075, 2019; also: % is scaled to controls: 0 for no effect and ±100 for the full control effect; nearly all actives have a fitted effect of over 60% in size
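Parental KB-3-1 adenocarcinoma cells in phenol-red-free DMEM with 10% FBS were pin-treated with compounds at several concentrations, incubated 72 h at 37 °C, and viability read by CellTiter-Glo luminescence; concentration-effect curves were fitted after normalization.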
KB-V1 cytotox: qHTS assay for MDR1-selective chemotherapeutics: Primary screen using the drug-selected MDR subline cells KB-V1. KB-V1 MDR cells viability, CellTiter-Glo, 72 h. Potency, µM (titrated, usually from 46.1 µM), most hits filed as cytotoxic. actives 3.4% (n = 400,000); also: % is scaled to controls: 0 for no effect and ±100 for the full control effect; nearly all actives have a fitted effect of over 60% in size
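Potencies derive from concentration-effect curves fitted to normalized luminescence (CellTiter-Glo) of KB-V1 cells treated for 72 h at 37 degrees C in phenol-red-free DMEM containing 10% FBS.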
MCF10A rereplic: A quantitative high throughput screen for small molecules that induce DNA re-replication in MCF 10a normal breast cells. Potency, µM (highest dose often 46.1 µM), for inactives: at the highest dose activity, positive = re-replication, most hits filed as activators. MCF 10A DNA re-replication, Hoechst nuclear intensity, 48 h. actives 2.9% (n = 350,000). AID 624296, 2012; also: % of control where 0% means no effect; nearly all actives have a fitted effect of over 50% in size
* = called active by the depositor. This is a sample that favours compounds with a hit; in the whole collection about 8.2% have one here. Calls follow the shape of the dose curve; as a rule, active = well fitted curve in the direction sought with a large enough effect; inconclusive = small, poorly fitted or top-dose-only effect, or another doubt; inactive = no such curve, though single readings can be large; an effect the other way counts as inactive or inconclusive. Potency is read from the fitted curve at half-maximal effect.

Results for FC(F)(F)c1cnc(Sc2nc3nccc(-c4ccc(Cl)cc4)n3n2)c(Cl)c1 ?
SW480 rereplic: 16.4µM*; ELG1 DNA repair: -1.5%; KB-3-1 cytotox: inactive; KB-V1 cytotox: inactive; MCF10A rereplic: 3.26µM*

How did Cc1ccccc1OCc1nc2ccccc2c(=O)n1N do in these assays?
SW480 rereplic: -3.5%; ELG1 DNA repair: inconclusive; KB-3-1 cytotox: inactive; KB-V1 cytotox: inactive; MCF10A rereplic: 1.4%

What do the screens show for `O=C(Nc1c2c(nn1-c1ccc(F)cc1)CS(=O)(=O)C2)C12CC3CC(CC(C3)C1)C2`?
SW480 rereplic: 1.5%; ELG1 DNA repair: -6.7%; KB-3-1 cytotox: inactive; KB-V1 cytotox: 23.1µM*; MCF10A rereplic: -2.9%

How did CCc1ccc2oc(C(=O)NCc3ccncc3)c(C)c2c1 do in these assays?
SW480 rereplic: -12.2%; ELG1 DNA repair: inconclusive; KB-3-1 cytotox: inconclusive; KB-V1 cytotox: 11.6µM*; MCF10A rereplic: 4.5%

Results for Cc1c(C(=O)NCCc2ccccc2)oc2ccc(S(=O)(=O)N3CCC4(CC3)OCCO4)cc12 ?
SW480 rereplic: 1.7%; ELG1 DNA repair: inconclusive; KB-3-1 cytotox: inactive; KB-V1 cytotox: inactive; MCF10A rereplic: 16.5%

How did C[C@H](CO)N1C[C@H](C)[C@@H](CN(C)S(=O)(=O)c2ccccc2)Oc2c(NC(=O)Nc3ccc4c(c3)OCO4)cccc2C1=O do in these assays?
SW480 rereplic: -0.5%; ELG1 DNA repair: inconclusive; KB-3-1 cytotox: inactive; KB-V1 cytotox: inactive; MCF10A rereplic: 2.3%

What do the screens show for `COc1ccccc1[C@@]1(C)ON(c2ccccc2C(F)(F)F)C1=O`?
SW480 rereplic: inconclusive; ELG1 DNA repair: 18.3µM*; KB-3-1 cytotox: inconclusive; KB-V1 cytotox: inactive; MCF10A rereplic: inconclusive

Results for CC1(C(=O)NCc2ccc3c(c2)OCO3)CCN1C(=O)CC1CCCC1 (stereo unspecified) ?
KB-3-1 cytotox: inactive; KB-V1 cytotox: inconclusive

How did CCCn1c(NCc2ccccc2NS(=O)(=O)c2ccc(C)cc2)nc2ccccc21 do in these assays?
SW480 rereplic: inconclusive; ELG1 DNA repair: inconclusive; KB-3-1 cytotox: inconclusive; KB-V1 cytotox: 16.4µM*; MCF10A rereplic: 10.3µM*

How did O=C(CN1C(=O)COc2ccc(S(=O)(=O)Nc3ccccc3)cc21)Nc1cccc(Cl)c1 do in these assays?
KB-3-1 cytotox: inactive; KB-V1 cytotox: inactive

What do the screens show for `Cc1cc2nc(-c3ccc(C#N)cc3)c(Cc3cccc(F)c3)n2c(C)c1Br`?
KB-3-1 cytotox: inactive; KB-V1 cytotox: inactive

What do the screens show for `N=c1c(S(=O)(=O)c2ccc(Br)cc2)cc2c(=O)n3ccccc3nc2n1CCN1CCOCC1`?
SW480 rereplic: inconclusive; KB-3-1 cytotox: inactive; KB-V1 cytotox: inactive; MCF10A rereplic: 16.4µM*

Results for CC(=O)c1ccc(NC(=O)Nc2ccc3c(c2)N(C)C(=O)CS3)cc1 ?
SW480 rereplic: 2.9%; ELG1 DNA repair: 18.4µM*; KB-3-1 cytotox: inactive; KB-V1 cytotox: inactive; MCF10A rereplic: 16.5%

What do the screens show for `Cc1ccccc1-n1c(SCC(=O)Nc2ccc3c(c2)OCO3)nnc1-c1ccccn1`?
SW480 rereplic: inconclusive; ELG1 DNA repair: inconclusive; KB-3-1 cytotox: inconclusive; KB-V1 cytotox: 2.06µM*; MCF10A rereplic: 21.0%

How did O=c1c([N+](=O)[O-])c(O)c2ccccc2n1Cc1ccccc1 do in these assays?
SW480 rereplic: -16.1%; ELG1 DNA repair: -9.3%; KB-3-1 cytotox: inactive; KB-V1 cytotox: inactive; MCF10A rereplic: 5.9%

What do the screens show for `O=c1ccc2c([nH]1)CCCCCCCCCC2`?
SW480 rereplic: -0.1%; ELG1 DNA repair: 16.6%; KB-3-1 cytotox: inconclusive; KB-V1 cytotox: 7.31µM*; MCF10A rereplic: inconclusive

Results for COc1ccc(-n2nc(C(=O)NCCc3cccc(C)c3)c3c4ccccc4n(C)c3c2=O)cc1Cl ?
KB-3-1 cytotox: inactive; KB-V1 cytotox: inactive

How did Cc1ccc(CCNC(=O)c2ccc(CS(=O)(=O)c3ccc(Cl)cc3)o2)cc1 do in these assays?
KB-3-1 cytotox: inactive; KB-V1 cytotox: inconclusive

Results for CC(Oc1cccc(Cl)c1)C(=O)Nc1nc(-c2ccccn2)cs1 (stereo unspecified) ?
SW480 rereplic: 6.51µM*; ELG1 DNA repair: inconclusive; KB-3-1 cytotox: inconclusive; KB-V1 cytotox: inactive; MCF10A rereplic: -11.4%

Results for COc1ccc(C2=CCN3CCCCC3C2)c(-c2ccc(OC)c(OC)c2)c1 (stereo unspecified) ?
SW480 rereplic: 1.9%; ELG1 DNA repair: inconclusive; KB-3-1 cytotox: inconclusive; KB-V1 cytotox: inconclusive; MCF10A rereplic: 8.2µM*

How did O=c1[nH]c(NCc2ccco2)nnc1Cc1ccccc1Cl do in these assays?
SW480 rereplic: 7.31µM*; KB-3-1 cytotox: 5.8µM*; KB-V1 cytotox: inconclusive; MCF10A rereplic: inconclusive

How did COCCCNC(=O)c1c(N)n(/N=C/c2cccnc2)c2nc3ccccc3nc12 do in these assays?
SW480 rereplic: inconclusive; ELG1 DNA repair: inconclusive; KB-3-1 cytotox: inactive; KB-V1 cytotox: inactive; MCF10A rereplic: inconclusive

What do the screens show for `Cc1cccc(-n2c(O)c(C=Nc3ccccc3O)c3ccccc3c2=O)n1`?
SW480 rereplic: 3.7%; ELG1 DNA repair: 23.1µM*; KB-3-1 cytotox: inactive; KB-V1 cytotox: inactive; MCF10A rereplic: -0.3%

Results for CCOC(=O)c1cc2c(ccn2C)n1CC(=O)N(C)C ?
SW480 rereplic: -8.7%; ELG1 DNA repair: 2.7%; KB-3-1 cytotox: inactive; KB-V1 cytotox: inconclusive; MCF10A rereplic: 0.651µM*

What do the screens show for `O=S1(=O)N=C(Sc2ccc3c(c2)OCCO3)c2ccccc21`?
KB-3-1 cytotox: inactive; KB-V1 cytotox: inactive

How did O=C(CN1C(=O)/C(=C/c2ccc(C(F)(F)F)cc2)Sc2ccccc21)NCCCN1CCOCC1 do in these assays?
SW480 rereplic: inconclusive; ELG1 DNA repair: inconclusive; KB-3-1 cytotox: inactive; KB-V1 cytotox: inactive; MCF10A rereplic: 20.6µM*

What do the screens show for `CC(=O)Nc1ccc(/C(C)=N/Nc2nc(Nc3cccc4ccccc34)nc(N3CCOCC3)n2)cc1`?
SW480 rereplic: inconclusive; ELG1 DNA repair: 7.31µM*; KB-3-1 cytotox: inconclusive; KB-V1 cytotox: inconclusive; MCF10A rereplic: inconclusive

How did O=[N+]([O-])c1ccc(CSc2nc3ccccc3[nH]2)cc1 do in these assays?
SW480 rereplic: 1.6%; ELG1 DNA repair: inconclusive; KB-3-1 cytotox: inactive; KB-V1 cytotox: 20.6µM*; MCF10A rereplic: 3.9%

Screening results deposited in PubChem by National Center for Advancing Translational Sciences (NCATS).
